Bioassay records (PubChem BioAssay)
esBAF inh – inhibitors of esBAF chromatin remodeling in mouse ES cells | AID 602393 | 2% of 350,000 active | reporter increase, % at 12.5 µM | Bmi1-luciferase knock-in reporter, 24 h; 100% = twice the neutral-well signal; in the data active = activation above about 40%; inconclusive = no clear call, values can overlap the other calls;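 note: 0% = median of the plate's neutral control wells and 100% = double that signal; a rise in the Bmi1 reporter signal indicates esBAF inhibition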
A3G deaminase – APOBEC3G (human) deaminase inhibition; Q9HC16; recombinant A3G, ssDNA deamination FAM/TAMRA fluorescence; inhibition, % at 20 µM; 0.28% of 330,000 active;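 active = inhibition of at least 40% at 20 µM, with no more than 30% in the related APOBEC3A deaminase screen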;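 note: plate controls were DMSO wells with A3G for no effect and wells lacking A3G enzyme for full effect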
PHOSPHO1 inh – inhibitors of human PHOSPHO1 phosphatase | recombinant PHOSPHO1, absorbance phosphatase assay | Q8TCT1 | inhibition, % at 13.3 µM | 1.1% of 290,000 active; in the data active = inhibition above about 60%
Target sequence (Q8TCT1 whole entry, looked up): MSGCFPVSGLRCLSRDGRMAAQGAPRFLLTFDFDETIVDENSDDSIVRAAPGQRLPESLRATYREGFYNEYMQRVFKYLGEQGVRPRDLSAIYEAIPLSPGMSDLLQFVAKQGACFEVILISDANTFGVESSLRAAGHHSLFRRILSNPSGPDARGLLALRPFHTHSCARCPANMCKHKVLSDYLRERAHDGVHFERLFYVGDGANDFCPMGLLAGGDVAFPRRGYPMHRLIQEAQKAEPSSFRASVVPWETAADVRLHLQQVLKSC
A3A deaminase – blocks human APOBEC3A ssDNA deamination | recombinant A3A, FAM/TAMRA ssDNA deamination fluorescence | inhibition, % at 20 µM | 0.41% of 330,000 active;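 active = at least 40% inhibition at 20 µM here, with at most 30% in a related deaminase screen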;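 note: plate controls were A3A with DMSO for no effect and wells lacking A3A enzyme for full effect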
Target sequence (P31941 whole entry, looked up): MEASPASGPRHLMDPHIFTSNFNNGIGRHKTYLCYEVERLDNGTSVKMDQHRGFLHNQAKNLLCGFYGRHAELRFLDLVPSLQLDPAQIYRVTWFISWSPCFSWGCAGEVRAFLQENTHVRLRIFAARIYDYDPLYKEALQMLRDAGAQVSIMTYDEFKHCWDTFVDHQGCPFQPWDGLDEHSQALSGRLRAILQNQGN
MITF TRPM1 HTS – activators of MITF-driven TRPM1 promoter activity in SK-MEL-5 cells. SK-MEL-5 TRPM1-promoter luciferase, 24 h; % of positive control, neutral wells = 0. activation, % at 12.5 µM. 0.75% of 300,000 active;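 active = mean activation of at least 80% with every replicate also reaching 80%; inconclusive = mean reaches 80% but some replicate falls short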;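 note: 0% = neutral control wells and 100% = parthenolide positive control wells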
Wnt act – activates Wnt/beta-catenin signaling in a reporter cell assay | activator, plate reader | activation, % at 9.35 µM | AID 743398 | 1.2% of 300,000 active; in the data active = activation above about 30%, passing the limit was not always enough; inconclusive = no clear call, values can overlap the other calls;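 note: 0% = neutral control wells and 100% = positive control wells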
The depositor's hits bear a star; ? = inconclusive; . = no result shown. In the library only some 3.6% were active in any assay of this set; here they are far more common.

SMILES	esBAF inh	A3G deaminase	PHOSPHO1 inh	A3A deaminase	MITF TRPM1 HTS	Wnt act
Cc1ccc2cc(C(c3nnnn3C(C)(C)C)N3CCCC3)c(=O)[nH]c2c1C (stereo not given)	.	.	93.7*	.	.	.
COc1ccc(NC(=O)CCCc2ccccc2)cc1OC	64.7*	1.2	44.0	-4.3	.	11.2
Cc1noc(C)c1NC(=O)Nc1ccc2c(c1)CC(=O)N([C@@H](C)CO)C[C@@H](C)[C@@H](CN(C)S(=O)(=O)c1cn(C)cn1)O2	-0.9	.	.	.	.	.
CCCCCCCCS(=O)c1sc2nc(C)cc(C)c2c1N (stereo not given)	0.6	-5.8	94.1*	-6.0	-7.6	.
Cc1ccc(NC(=O)Cn2c(=S)[nH]c3ccccc32)cc1	.	11.5	62.2*	-4.3	2.2	0.3
C=CCOc1c(CNc2cccc(C(=O)O)c2)cccc1OC	51.8*	-7.8	-2.1	-7.0	51.5	.
Cn1cnc(S(=O)(=O)N[C@H]2CC[C@@H](CC(=O)N3CCN(c4ccccc4)CC3)O[C@@H]2CO)c1	2.9	.	.	.	.	.
O=C(Nc1ccc(F)cc1F)c1ccc2nc(N3CCOCC3)sc2c1	41.7*	-3.4	46.1	0.0	.	3.0
COc1cccc(/C=C2\N=C3CCCCCN3C2=O)c1	2.6	-4.1	9.4	-3.3	-1.3	35.7*
Cc1ccc(-c2csc(NC(=O)c3ccc(Br)cc3)c2C(=O)O)cc1	42.9	-5.0	5.5	-2.8	106.3*	16.4
CCS(=O)(=O)c1ccc(C=NNc2nc3ccccc3o2)cc1	.	.	.	.	103.6*	-2.9
CC1CCN(CCc2nc3cc(NC(=O)Nc4ccccc4)ccc3n2C)CC1	44.3*	-4.3	-6.1	1.1	.	22.0
O=C(Nc1ccccc1)C1Cc2ccccc2CN1C(=O)c1ccco1 (stereo not given)	9.4	-6.0	32.6	-1.8	.	.
CC(=O)c1ccc(NC(=O)CCCN2C(=O)COc3ccc(C)cc32)cc1	-1.4	-4.2	70.0*	-5.2	13.7	-0.4
COc1ccc(NC(=O)c2cnc3sccn3c2=O)cc1	.	2.9	-5.7	2.3	19.2	41.9*
O=c1c2c3c(sc2nc2n1CCC2)CCCCC3	.	-4.1	54.3	3.8	9.2	1.9
O=C(NCCc1ccccc1)c1c(O)c2ccccc2[nH]c1=O	50.2*	-4.2	25.3	-5.9	38.3	4.6
Cc1ccc(S(=O)(=O)N(C)C[C@H]2Oc3ccc(NC(=O)C4CCCCC4)cc3CC(=O)N([C@H](C)CO)C[C@@H]2C)cc1	-0.1	.	.	.	.	.
Cc1cc(C(=O)NCCCN2CCN(C3CCCCC3)CC2)n(-c2ccccc2)n1	0.1	-5.9	-25.6	42.8*	-2.2	-1.8
CCN(CC)CCOC(c1ccccc1)c1ccc(C)cc1 (stereo not given)	.	1.0	-7.4	7.8	13.8	.
O=C(COC(=O)c1cc(=O)[nH]c2ccccc12)Nc1nc(-c2ccc(F)cc2)cs1	44.1*	.	.	.	45.8	23.8
CNC[C@H]1OCCCC[C@@H](C)Oc2ccc(NC(=O)Nc3cccc4ccccc34)cc2C(=O)N([C@H](C)CO)C[C@@H]1C	1.9	.	.	.	.	.
Cc1csc(NC(=O)c2oc3ccccc3c2C)n1	?	-6.9	.	-1.8	39.5	24.6
CC(=O)Nc1ccc(-c2cc(N)n(-c3ccccc3)n2)cc1	.	-6.6	48.3	-1.9	48.1	44.4*
CN1C(=O)c2cc(NC(=O)c3ccc(F)c(F)c3)ccc2OC[C@H]2O[C@@H](CC(=O)N3CCOCC3)CC[C@@H]21	5.3	.	.	.	.	.
SMILES	esBAF inh	A3G deaminase	PHOSPHO1 inh	A3A deaminase	MITF TRPM1 HTS	Wnt act
C[C@@H]1CN([C@H](C)CO)C(=O)c2cc(N(C)C)ccc2O[C@H]1CN(C)C(=O)Nc1ccc(F)cc1	1.7	.	.	.	.	.
O=C(Nc1ccc(N2CCCC2)cc1)c1cc2ccccc2o1	43.4*	-1.3	.	-8.3	28.5	2.0
Cc1ccc(S(=O)(=O)N(C)C[C@H]2OCCCC[C@@H](C)Oc3ccc(NC(=O)CCC(F)(F)F)cc3C(=O)N([C@@H](C)CO)C[C@H]2C)cc1	-0.5	.	.	.	.	.
CNC[C@@H]1OCCCC[C@@H](C)Oc2ccc(NS(=O)(=O)c3ccc(Cl)cc3)cc2C(=O)N([C@@H](C)CO)C[C@H]1C	-5.6	.	.	.	.	.
C[C@@H](NC(=O)C[C@@H]1C=C[C@@H](NC(=O)C2CCOCC2)[C@H](CO)O1)c1ccccc1	-2.5	.	.	.	.	.
Cc1cc(C)n(-c2ccc(C(=O)Nc3ccc4c(c3)OCCO4)cc2)n1	55.8*	0.8	-3.3	1.3	69.7	.
NNC(=O)c1ccc(COc2ccc3c(c2)CCC3)cc1	.	-5.6	6.0	-0.9	16.9	11.0
Cc1noc(C)c1NC(=O)Nc1ccc2c(c1)C(=O)N([C@@H](C)CO)C[C@@H](C)[C@H](CN(C)C(=O)Nc1ccc3c(c1)OCO3)O2	5.9	.	.	.	.	.
C=CCn1c(C)cc(C(=O)CSc2nc3ccccc3[nH]2)c1C	-63.7	-7.3	15.3	-3.0	0.7	.
C=CCSc1n[nH]c(-c2ccc(OCCC)cc2)n1	73.7*	-9.2	-21.3	0.6	92.1*	21.4
C[C@H](CO)N1C[C@H](C)[C@H](CN(C)C(=O)c2ccncc2)OCCCC[C@H](C)Oc2ccc(NS(=O)(=O)c3ccccc3)cc2C1=O	-1.2	.	.	.	.	.
Cc1ccc(C)c(NC(=O)NNC(=O)CCc2ccccc2)c1	-3.5	-3.4	36.4	2.2	-18.7	1.0
CCn1c(/C=C\c2ccccc2C)nc2ccccc2c1=O	.	-1.4	32.2	-0.8	15.1	3.6
Cc1n[nH]c(=S)n1Cc1ccccc1	-5.0	-0.7	7.5	-6.4	3.9	4.0
Cc1ccnc(Nc2nc(-c3ccc(O)cc3O)cs2)c1	78.5*	-11.8	.	-8.9	.	16.3
CC(C)(C)c1cc(NC(=O)Nc2ccccc2)no1	26.8	-7.8	24.8	-2.4	113.0*	40.7*
Cc1ccc(NC(=O)C(=O)NCCCN2CCCC2=O)cc1	.	3.0	.	-3.0	55.9	42.7*
O=C(NCCc1cccc(C(F)(F)F)c1)C1CCC(=O)N(Cc2ccc(Cl)cc2)C1 (stereo not given)	8.1	8.5	67.6*	1.4	7.7	-0.7
C[C@@H]1CN([C@@H](C)CO)C(=O)c2ccccc2-c2ccccc2CO[C@@H]1CN(C)C(=O)Oc1ccccc1	2.9	.	.	.	.	.
Cc1ccc(C)c(S(=O)(=O)N(C(=O)c2ccncc2)c2ccc(OC(=O)c3ccncc3)cc2)c1	.	0.5	16.8	3.9	3.4	47.7*
ON=C1c2ccccc2-c2ccc(Br)cc21	3.8	.	.	.	0.9	-1.2
CC(=O)Nc1ccc(C(=O)NC(C)c2ccc(-n3ccnc3)cc2)cc1 (stereo not given)	.	15.7	67.6*	2.3	-4.0	2.1
COc1cccc(Nc2ncnc3ccccc23)c1	58.1*	-7.3	7.4	0.5	?	.
O=C(Nc1ccc2c(c1)CCC2)Nc1ccccc1F	4.8	-3.1	17.8	-0.4	107.9*	26.5
CN1C(=O)S/C(=C/c2ccc(OCc3cccc(C(=O)O)c3)cc2)C1=O	-25.2	-10.3	23.5	-4.8	-18.1	44.7*
SMILES	esBAF inh	A3G deaminase	PHOSPHO1 inh	A3A deaminase	MITF TRPM1 HTS	Wnt act
CCOc1ccc2nc(NC(=O)CSCC(=O)Nc3cc(C)on3)sc2c1	4.6	2.5	.	-0.1	103.8*	?
O=C(C[C@@H]1C=C[C@H](NC(=O)c2ccccn2)[C@@H](CO)O1)NCc1cc(F)cc(F)c1	2.7	.	.	.	.	.
O=C(Nc1ccc(Cl)cc1)C1C2CCCCC21 (stereo not given)	72.5*	0.9	.	-5.6	.	19.7
O=C(Cc1ccccn1)N[C@H]1CC[C@H](CCNC(=O)c2cc(Cl)cc(Cl)c2)O[C@H]1CO	0.6	.	.	.	.	.
Cc1cc(C(=O)Nc2ccc3c(c2)C(=O)N(C)[C@@H]2CC[C@H](CC(=O)N[C@H](C)c4ccccc4)O[C@@H]2CO3)no1	-4.1	.	.	.	.	.
COc1cc2sc3ccc(-c4ccc(N(C)C)nc4)cc3c(=O)c2cc1OC	.	30.9	.	5.3	.	43.6*
